Reference: ChEMBL document CHEMBL3988442, “University of Dundee, Small-Polar-MMV Screening Library” (2021)
Hit rate of the full screen: of about 48,000 compounds, about 13,000 (27%) showed an effect of 50% or more. This is one part of the list.

tested on: Wolbachia pipientis; assay: Anti-Wolbachia Cell-Based Screen; format: functional; set-up: scale not given: in the data most compounds retested in dose-response had high values; conditions: 5 µM

| Structure (SMILES) | Percent Effect [%] |
| --- | --- |
| COCCCN(C)C(=O)Cn1cccc(OC)c1=O | -68.57 |
| Cc1ccc2c(c1)c(CNC(=O)C1CCN(C(=O)C3CC3)CC1)nn2C | -8.87 |
| COCCNc1nnc(-c2ccc(C)nc2)s1 | 135.2 |
| COCc1ccc(C(=O)N2CCCN(Cc3ccc(F)cc3)CC2)s1 | 2.247 |
| COC(=O)CSCc1noc(-c2ccc(C)cc2)n1 | -9.658 |
| O=C1CC(C(=O)Nc2nnc(-c3ccccn3)[nH]2)c2ccccc2N1 (centres undefined) | -11.02 |
| COCCOC(=O)N1C[C@H]2CC[C@@H]1CN(C1Cc3ccccc3C1)C2 | 9.586 |
| Cc1cc(C(=O)N2CCO[C@H]3[C@H](Oc4ccccn4)CC[C@@H]32)c(C)[nH]1.O=C(O)C(F)(F)F | -3.803 |
| CC(C(=O)NC(C)(C)C)N1CCC(C(=O)Nc2cnccn2)CC1 (centres undefined) | -9.659 |
| CCn1ccc2cc(NC(=O)CC3CCCO3)ccc21 (centres undefined) | 3.531 |
| Cc1ccc(OCCN(C)C(C)c2cccc(S(N)(=O)=O)c2)cc1 (centres undefined) | 121.8 |
| COCCNC(=O)C1CN(Cc2ccsc2)Cc2ccnn2C1 (centres undefined) | 3.328 |
| CC1CN(C(=O)c2sccc2Br)CCO1 (centres undefined) | 5.426 |
| Cc1noc(C)c1NC(=O)NC1CCN(C(=O)OC(C)(C)C)CC1 | -1.211 |
| CCc1nc(CN2CCCC(NCCn3cncn3)C2)no1 (centres undefined) | 25.84 |
| O=C(O)c1ccc(F)c(S(=O)(=O)Nc2ccc(-n3cccn3)c(Cl)c2)c1 | -11.53 |
| CCN(Cc1ccc(OC)c(F)c1)Cc1nc2c(cnn2C)c(=O)[nH]1 | 142.5 |
| O=C(O)C(F)(F)F.c1coc(COCc2ncn3c2CN(Cc2cccs2)CCC3)c1 | 7.487 |
| COc1ccc(OCC(=O)NS(=O)(=O)c2ccc(Cl)s2)cc1 | 9.961 |
| Cc1ccc(N2CCCN(C(=O)c3cc(Cl)c[nH]3)CC2)nn1 | -5.212 |
| O=C1C(N2CCN(c3ccc(O)cc3)CC2)CCN1C1CCOCC1 (centres undefined) | -11.86 |
| Cc1ccccc1C1(CNc2nnc(C)c(C)c2C#N)CCOCC1 | 10.33 |
| CN(C)CCCN(Cc1cnn(C)c1)Cc1ccco1.O=C(O)CC(O)(CC(=O)O)C(=O)O | 115.2 |
| CCCNC(=O)CCC(=O)n1nc(C)c2ccccc21 | 168.2 |
| c1csc(CCNC2CCc3ncnn3C2)c1 (centres undefined) | -10.08 |
| Cn1cc(CN2CCC(CCC(=O)NC3CC3)CC2)cn1 | -12.61 |

| Structure (SMILES) | Percent Effect [%] |
| --- | --- |
| O=S(=O)(c1ccc(F)cc1)N1CCCn2cnc(CN3CCCC3)c2C1 | -4.272 |
| CC(C)c1ccc(N2CCc3onc(-c4ccc(F)c(F)c4)c3C2)nn1 | 26 |
| Cc1ccc(C)c(-n2ncc(NC(=O)NC3(C)CCOC3)c2C)c1 (centres undefined) | 6.274 |
| Cc1nnc(C[C@@H]2COC[C@H]3CN(C(=O)c4ccco4)C[C@@H]23)o1 | -16.71 |
| CC(C)N1CCCC(Cc2cncc(Br)c2)CC1 (centres undefined) | 135.8 |
| CNc1cnc(CC2COCCN(Cc3ccccc3)C2)cn1 (centres undefined) | 100 |
| COc1ccccc1C(=O)N1CC(=O)N(CC(C)C)CC(O)C1 (centres undefined) | 116.8 |
| O=C(c1cnc(COc2ccccc2)nc1O)N1CCOCC1 | 1.405 |
| O=C(Cc1csc(-c2cccc(Cl)c2)n1)NCc1cccc(C(=O)O)c1 | 106.6 |
| CC(=O)N1CCN([C@@H]2CC[C@@H](NC(=O)c3cc(C)cs3)[C@H]2O)CC1 | 116.4 |
| CCNC(=O)CCc1c(C)nc2cc(O)nn2c1C | 5.527 |
| CN(Cc1ccc(N(C)C)cc1)C(=O)CS(=O)(=O)c1ccc(Cl)cc1 | -13.85 |
| O=C(NCCc1nnc2n1CCC2)NCC1(c2ccc(F)cc2)CC1 | 123.4 |
| CC(C)C(C)NC(=O)Nc1ccccc1CN1CCOCC1 (centres undefined) | -2.62 |
| Cn1nc(CC(C)(C)C)cc1NC(=O)c1ccc2[nH]nnc2c1 | -11.38 |
| Cc1cccc(-c2ccc3nc(C4CCN(CC5CC5)CC4)nn3c2)c1.O=C(O)C(F)(F)F | 10.89 |
| O=c1[nH]c(N2CCCCC2)nc2nccc(-c3ccc4c(c3)OCO4)c12 | 81.44 |
| Cc1cncc(C2CCCN(C(=O)c3cnco3)C2)n1 (centres undefined) | 133.2 |
| CC(O)CN1CCN(C(=O)c2ccc(Cn3cccn3)cc2)CC1 (centres undefined) | 3.707 |
| C[C@@H]1CN(Cc2cc(C3CCCCC3)no2)CC[C@@]1(O)C1CC1 | 9.24 |
| CS(=O)(=O)c1cccc(C(=O)NCC2(c3ccccc3)CC2)c1 | -5.384 |
| O=C(NCc1ccco1)[C@@]12CCO[C@@H]1CCN(CC1CCOCC1)C2.O=C(O)C(F)(F)F | -4.272 |
| Cc1nc(N)cc(C2CCN2CCC(N)=O)n1 (centres undefined) | 67.17 |
| CCCn1[nH]cc/c1=N\C(=O)CN1CCCC1Cn1nc(C)nc1C (centres undefined) | -1.859 |
| Cn1ncc2c1C(COCC1CC1)CN(Cc1nccs1)C2 (centres undefined) | -9.049 |
| Cc1cnc(NCCCN2CCCCC2CO)nc1 (centres undefined) | 67.94 |

| Structure (SMILES) | Percent Effect [%] |
| --- | --- |
| CN(CC(=O)N(C)C(c1cccnc1)c1ccc(F)c(F)c1)C1CC1 (centres undefined) | 12 |
| CCc1nnc(CN(C)Cc2cccc(C(=O)Nc3nccs3)c2)o1 | -6.732 |
| CCCc1ccc(S(=O)(=O)NCCNC(=O)c2ccoc2)cc1 | -13.27 |
| CN(Cc1ccsc1)C(=O)c1cccc(F)c1 | 7.751 |
| Cn1ccnc1C1CCN(S(=O)(=O)c2ccc3c(c2)OCCO3)CC1 | -44.72 |
| CCc1nnc(CN(C)c2cc(C)nc3c(C)c(C)nn23)o1 | 7.383 |
| Cc1cnn(-c2ccc(S(=O)(=O)N(C)CC(C)(CO)CO)cc2F)c1 | -2.822 |
| COCC1CCN(c2nc(C(C)(C)C)nc3c2cnn3C)C1 (centres undefined) | -4.471 |
| CCOCc1nc(N2CCOCC2)sc1C(=O)NCc1ccco1 | 132.8 |
| O=C(Nc1ccc(F)c(Cl)c1)N1CCCN([C@H]2COC[C@@H]2O)CC1 | 0.3317 |
| CS(=O)(=O)c1nccn1Cc1ccc(C(N)=O)cc1 | -9.833 |
| O=C(NCc1cccc(F)c1)c1cccc(C(=O)N2CCCC2)n1 | 8.268 |
| CCOc1cccc(CNc2cnn(CC(C)C)c2CC)c1 | -19.91 |
| CCn1ncc2c1CCCC2NCc1csc(C(C)C)n1 (centres undefined) | -1.873 |
| O=C(c1cccc(S(=O)(=O)NC[C@@H]2C[C@H](F)CN2)c1)N1CCCCC1 | 0.137 |
| Cc1ccc(NC2CCN(C(=O)c3ccc4c(c3)CCC4)CC2)nn1 | 112.2 |
| Cc1cc(-c2nnn(CCNS(C)(=O)=O)n2)ccc1F | -4.563 |
| CCCOC(=O)C(C)Sc1nnnn1C1CCOCC1 (centres undefined) | -23.26 |
| CC(C)(C)NCC(=O)N1CCCC(n2ccnc2)C1 (centres undefined) | -1.533 |
| CN(C)C(=O)CS(=O)(=O)Cc1cc(Cl)c2c(c1)OCCCO2 | -2.577 |
| O=S(=O)(CCSc1nccn1C1CC1)c1ccccc1 | 2.896 |
| CCOc1ccc(CC(CNC(=O)c2ccco2)C(N)=O)cc1 (centres undefined) | -3.482 |
| CN1CCC(N(C)CCC(=O)N2CCC(OCc3ccccc3)CC2)C1 (centres undefined) | -15.08 |
| Cc1nn(C)c(N2CCOCC2)c1CNCc1ccc(CO)c(F)c1 | 138 |
| Cc1cccc(-n2cnc(Cl)c2CO)c1 | 116.1 |
| COc1cc(N2C[C@@H]3COC[C@]3(C(=O)NC3CC(F)(F)C3)C2)ncn1.O=C(O)C(F)(F)F | 12.94 |

| Structure (SMILES) | Percent Effect [%] |
| --- | --- |
| CC(C)NC(=O)C1CN(C(=O)c2ccco2)CC12CCOCC2 (centres undefined) | 3.507 |
| CCN(CC)C(=O)c1cc(-c2cccc(Cl)c2)no1 | -14.84 |
| COCCNc1nnc(-c2cnc(C)cn2)s1 | 149.1 |
| CCn1cnnc1C1CCN(C(=O)c2ccc3c(c2)nnn3C)CC1 | 122.3 |
| CO[C@H]1CCN(Cc2c(C)noc2C)[C@@H]2CN(Cc3ccncc3)C[C@H]12.O=C(O)C(F)(F)F.O=C(O)C(F)(F)F.O=C(O)C(F)(F)F | 106.3 |
| Cc1ccc(C(=O)NCC2CCN(Cc3ccccc3C#N)C2)cn1 (centres undefined) | -20.5 |
| O=C(NCc1cc2ccccc2s1)c1cc(CN2CCCC(O)C2)on1 (centres undefined) | 4.701 |
| CCc1nc(CN(C(C)=O)C2CCN(CCc3cnn(C)c3)C2)no1 (centres undefined) | -3.276 |
| Cc1cnn(CC2CCN(c3cc(C(C)C)nc4ccnn34)CC2)c1 | -2.497 |
| CN1CCN(CCCN(C)S(=O)(=O)CC2CCCCC2)CC1 | -9.559 |
| COc1cc(F)ccc1N1CCN(Cc2nnc(C3CC3)o2)CC1 | -5.388 |
| COCCC(=O)N1C[C@H]2CCC[C@@]2(COC)C1 | 114 |
| COc1cccc2c1OCC(C(=O)NCCc1nnc(C)s1)C2 (centres undefined) | 6.125 |
| CN(C)C(=O)c1c[nH]nc1C1CCN(S(=O)(=O)c2ccccc2)CC1 | 115.3 |
| Cc1ccc(CN2CC[C@@H]3CN(S(C)(=O)=O)CCO[C@@H]3C2)o1 | -7.086 |
| COC(=O)CN(C)C1CCc2ccccc21 (centres undefined) | -6.999 |
| Cc1nc(N2CCN(C(=O)C3CC3)CC2)c2c(n1)c(C)nn2C | 1.518 |
| CCCc1cc(C(=O)N2C[C@H]3CC=C(C)C[C@H]3C2)ccn1 | -1.263 |
| CN(C)C(=O)Cc1ccccc1NCc1nc(Cc2ccccc2)no1 | 16.45 |
| COc1ccnc(N2CCN(C(=O)c3cscn3)CC2)n1 | 2.321 |
| CCn1cnnc1CNc1nc(C)nc2scc(CC(C)C)c12 | 122.4 |
| CC(CCN1CCCn2nc(CNS(C)(=O)=O)cc2C1)c1ccccc1 (centres undefined) | 111.7 |
| O=C(NCc1cc[nH]n1)NCC(c1ccc(F)cc1)N1CCOCC1 (centres undefined) | 5.34 |
| CC(C(=O)Nc1ccc(N2CCCC2)nc1)n1ccnc1 (centres undefined) | -0.9927 |
| C[S+]([O-])c1nncn1CC(=O)c1ccc2c(c1)CCC2 (centres undefined) | -5.964 |
| Cc1cc(S(=O)(=O)NCc2cccc(C(=O)N3CCCC3)c2)c(C)s1 | 10.27 |
